# Measured values from the supplement of paper PMC11150407.
# The whole screen tested about 2,100 compounds, of which about 180 (8.6%) showed an effect of 50% or more. The sample holds strong results, similar compounds and a random draw of the others, so the mix is not that of the screen.
# Tested on: MOLM1 and UCSD/AML1 (averaged)
# Assay: cell viability relative to DMSO control (POC); higher = less growth inhibition
# Conditions: 1 µM; 72 h
# Method: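 Primary viability screen in the 3q26 EVI1-high AML cell lines MOLM1 and UCSD/AML1 (1.5e3 cells/well, 384-well), compounds at 1 uM for 72 h. ATP CellTiter-Glo read-out given as percent of viable cells over DMSO control (POC), averaged over duplicates. DMSO was the negative control and 5 uM etoposide the positive control. This mapping covers the MicroSource Spectrum and Selleck anticancer libraries (drug names).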
row,SMILES,cell viability [%]
1,CC(=O)Oc1ccc2c(c1)CC[C@@H]1[C@@H]2CC[C@]2(C)[C@@H](OC(C)=O)CC[C@@H]12,87.5
2,O=C(O)Cc1cc(I)c(Oc2cc(I)c(O)c(I)c2)c(I)c1,97.8
3,CC(=O)O[C@@H]1C[C@H]2C(C)(C)C(=O)C=C[C@]2(C)[C@H]2CC[C@@]3(C)[C@H](c4ccoc4)OC(=O)[C@H]4O[C@]43[C@@]21C,82.8
4,COC1(C)CCC2OC2(C)CCC2C1CC2(C)C (centres undefined),102
5,CC(C)=CCC[C@](C)(O)C1CC=C(C)CC1 (some centres undefined),105
6,COc1cc2nccc(Oc3ccc(NC(=O)Nc4cc(C)on4)c(Cl)c3)c2cc1OC [Tivozanib (AV-951)],31.8
7,COc1cc2nccc(Oc3ccc(NC(=O)NC4CC4)c(Cl)c3)c2cc1C(N)=O [E7080 (Lenvatinib)],58
8,O=C(Oc1cc(O)cc2c1C[C@@H](OC(=O)c1cc(O)c(O)c(O)c1)[C@@H](c1cc(O)c(O)c(O)c1)O2)c1cc(O)c(O)c(O)c1,104
9,Cc1cc(O)c(C=O)c2c1C(=O)Oc1c(COC(=O)/C=C/C(=O)O)c(O)c(C(=O)O)c(C)c1O2,104
10,Cc1ccc2c(=O)c3cccc(CC(=O)O)c3oc2c1C,99.8
11,Cc1coc2c1C(=O)C(=O)c1c-2ccc2c1CCCC2(C)C,118
12,C=CC(C1=CC(=O)C(OC)=CC1=O)c1ccccc1 (centres undefined),79.2
13,C=CC(C1=CC(=O)C=CC1=O)c1ccccc1 (centres undefined),103
14,C=C[C@@H](C1=CC(=O)C(OC)=C(OC)C1=O)c1ccccc1,8.05
15,CC1=C2C(O)C(=O)OC3CC4C(C)(C)C(=O)C=C[C@]4(C)C(CC1)[C@]23C (some centres undefined),89.3
16,COc1ncc(-c2ccc3nccc(-c4ccnnc4)c3c2)cc1NS(=O)(=O)c1ccc(F)cc1F,12.4
17,CCCS(=O)(=O)Nc1ccc(F)c(C(=O)c2c[nH]c3ncc(-c4ccc(Cl)cc4)cc23)c1F [Vemurafenib (PLX4032)],114
18,COc1ccc2c(C)cc(=O)oc2c1,110
19,COC(=O)CC1C(C)(C)C(OC(C)=O)[C@@H]2[C@@H](OC(C)=O)[C@]34O[C@@]2(O)[C@]1(C)C3CC[C@]1(C)C4=CC(=O)O[C@H]1c1ccoc1 (some centres undefined),83.6
20,O=C(OCC(O)CO)c1ccccc1Nc1ccnc2cc(Cl)ccc12 (centres undefined),104
21,O=C(NOC[C@H](O)CO)c1ccc(F)c(F)c1Nc1ccc(I)cc1F,49.5
22,O=C(NOCC1CC1)c1ccc(F)c(F)c1Nc1ccc(I)cc1Cl,33.2
23,"NC(C(=O)O)C(O)C(=O)O (stereo not drawn) [d,l-threo-3-HYDROXYASPARTIC ACID]",129
24,CC(=O)OC1CCC2(C)C(=CCC3C2CCC2(C)C(C(C)CCCC(C)C)CCC32)C1 (centres undefined),97.3
